Mdm2-MdmX inh: inhibitors of human Mdm2/MdmX interaction | SaOS-2 split-luciferase Mdm2/MdmX complementation, luminescence | inhibition, % at 8 µM | 330,000 compounds, 3% hits | AID 485346;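 active means inhibition of at least 50% at 8 µM in the primary screen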
NTR1 ag: activates human neurotensin receptor 1; P30989; NTR1-U2OS beta-arrestin-GFP spot imaging, agonist mode; activation, % at 20 µM; 330,000 compounds, 0.17% hits;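 active means activation at or above 40% of the spot to cytoplasm intensity ratio, with at least 20 cells analyzed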
Target sequence (P30989 whole entry, looked up): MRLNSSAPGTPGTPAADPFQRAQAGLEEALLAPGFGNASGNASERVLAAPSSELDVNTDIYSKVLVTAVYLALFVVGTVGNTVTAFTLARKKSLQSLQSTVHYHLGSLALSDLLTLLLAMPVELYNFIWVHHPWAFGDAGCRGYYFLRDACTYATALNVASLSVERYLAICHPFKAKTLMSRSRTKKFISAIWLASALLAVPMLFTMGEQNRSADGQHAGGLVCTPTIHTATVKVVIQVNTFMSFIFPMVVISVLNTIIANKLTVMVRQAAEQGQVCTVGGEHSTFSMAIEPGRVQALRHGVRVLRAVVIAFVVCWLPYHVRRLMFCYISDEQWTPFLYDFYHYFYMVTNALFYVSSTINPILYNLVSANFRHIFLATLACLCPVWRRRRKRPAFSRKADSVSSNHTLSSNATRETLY
Beta apoptosis: blocks beta cell apoptosis. INS-1E cytokine-induced death, ATP luminescence, 48 h; percent of positive-control rescue, neutral wells zero. protection from apoptosis, % (test concentration not listed). 300,000 compounds, 0.8% hits. AID 435005;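 active means Every replicate reaches about 75%, or at least half do and their mean reaches it too, limit read from the data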;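 further: higher means more ATP so stronger rescue from cytokine killing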
697 NFkB inh: lowers PMA/ionomycin-induced NF-kB signal in 697 B cells; 697 B-cell NF-kB luciferase reporter, 16 h; inhibition, % at 4 µM; 330,000 compounds, 0.33% hits; in the data active means inhibition above about 35%
Jurkat NFkB inh: inhibitors of the PMA/ionomycin-induced NF-kB reporter in Jurkat cells. PMA/ionomycin-induced NF-kB luciferase reporter, luminescence. inhibition, % at 4 µM. 330,000 compounds, 0.53% hits. AID 435003; in the data active means inhibition above about 50%
Bfl-1 A1 inh: inhibitors of the anti-apoptotic protein A1, read as caspase activation | MEF A1-2A-BIM cells, Caspase-Glo 3/7 luminescence, 3 h; percent of clofoctol response, vehicle zero | caspase activation, % (test concentration not listed) | 330,000 compounds, 0.066% hits | AID 2462;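 active means over half of replicate activation scores above 10%, or exactly half above 10 with the replicate mean above 10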
697 NFkB conf: inhibitors of the PMA/ionomycin-induced NF-kB reporter in 697 B cells, retest | shares compounds with 697 NFkB inh | 697 B-cell NF-kB luciferase, 16 h | inhibition, % at 4 µM | AID 449746 | 2,000 compounds, 35% hits; in the data active means inhibition mostly above about 28%, no sharp cut-off; inactive means mostly below about 22%
Mdm2 MdmX conf: human Mdm2/MdmX binding inhibition, confirmed; shares compounds with Mdm2-MdmX inh; luminescent assay; inhibition, % at 8 µM; 10,000 compounds, 55% hits; in the data active means inhibition above about 40%
Full FLuc ctr: counter-screen for Mdm2/MdmX inhibitors: full-length luciferase; shares compounds with Mdm2-MdmX inh; SaOS-2 full-length luciferase counterscreen, luminescence; inhibition, % at 8 µM; 6,200 compounds, 77% hits;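 active means mean inhibition at 8 µM reaching about 37%, which flags the compound as non-specific, limit read from the data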;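 further: p53-null SaOS-2 cells with luciferase driven by a doxycycline-inducible promoter; compound on cells about two nights before reading with doxycycline added after day one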
Of the large screens only hits and unclear results are named; the others gave an inactive call (follow-up assays come after a bar, where shown). This is a sample that favours compounds with a hit; in the whole collection about 3.8% have one here.

Cc1c(C)c2ccc(OCC(=O)Nc3ccc(S(N)(=O)=O)cc3)c(C)c2oc1=O	none
C/C(CC(=O)Nc1cc(C)ccn1)=N\NC(=O)c1cccc(C)c1	none
CCOC(=O)C1=C(NC(=S)NC(=O)c2ccccc2)c2ccccc2CC1(C)CC (centres undefined)	Mdm2-MdmX inh 77 | 697 NFkB conf inactive | Mdm2 MdmX conf 66 | Full FLuc ctr 53
CC(C)(C)CN1CCC(Oc2cccc(C(=O)N3CCNC(=O)C3(C)C)c2)CC1	none
CN1CCN(C(=O)c2ccc(OCCOc3ccccc3)cc2)CC1	none
Cc1ccc(C)c(-n2nnnc2Sc2nnnn2-c2ccccc2)c1	Mdm2-MdmX inh 100, 697 NFkB inh 35 (no result: Beta apoptosis) | 697 NFkB conf 33 | Mdm2 MdmX conf 79 | Full FLuc ctr 52
COc1cc2c(cc1C1NC(=S)NC(C)=C1C(N)=O)CCCC2 (centres undefined)	Mdm2-MdmX inh 66, 697 NFkB inh 43 | 697 NFkB conf inactive | Mdm2 MdmX conf inactive | Full FLuc ctr 86
COCCCNC1=C(Cl)C(=O)c2ccccc2C1=O	none (no result: Beta apoptosis)
CCN(CC)c1ccc2cc(-c3nc4ccccc4[nH]3)c(=O)oc2c1	Mdm2-MdmX inh 67, Beta apoptosis inconclusive | 697 NFkB conf inactive | Mdm2 MdmX conf 47 | Full FLuc ctr 45
CCOC(=O)C1CCCc2c1[nH]c1ccc(Cl)cc21 (centres undefined)	none (no result: Beta apoptosis) | 697 NFkB conf inactive
O=C(CNC(=O)c1cccc(F)c1)OCCOc1cccc(Cl)c1	none (no result: Beta apoptosis)
CCc1ccc(NC(=S)NC2CCN(Cc3ccccc3)CC2)cc1	none
COc1ccc(Nc2nccc(-c3cccc(N)c3)n2)cc1	Mdm2-MdmX inh 65 | 697 NFkB conf inactive | Mdm2 MdmX conf inactive
Cc1nc2c(-c3ccc(Cl)cc3)cnn2c2c1CCC2	none
Nc1c(C(=O)CSc2nc3ccccc3o2)c(=O)[nH]c(=O)n1C1CC1	Mdm2-MdmX inh 80 | 697 NFkB conf inactive | Mdm2 MdmX conf inactive
Cn1c(-c2ccccc2)cc2c3no[n+]([O-])c3ccc21	Mdm2-MdmX inh 58, Beta apoptosis 106 | 697 NFkB conf inactive | Mdm2 MdmX conf 73 | Full FLuc ctr 53
O=C(N/N=C/c1sc(N2CCOCC2)nc1-c1ccccc1)c1ccccc1Cl	none
COc1cccc(N2CCN(c3ncnc4c3[nH]c3ccc(F)cc34)CC2C)c1 (centres undefined)	Mdm2-MdmX inh 98, Beta apoptosis 110, 697 NFkB inh 71 | 697 NFkB conf 91 | Mdm2 MdmX conf 100 | Full FLuc ctr inactive
CC1=CC(C)(C)N(S(=O)(=O)c2ccc(F)cc2)c2ccc(C)cc21	none
COc1ccccc1OCC(=O)Nc1nc2c(s1)CCCC2	Mdm2-MdmX inh 51 (no result: Beta apoptosis, Bfl-1 A1 inh) | 697 NFkB conf inactive | Mdm2 MdmX conf 59 | Full FLuc ctr 83
CC(C)c1ccc(CNCCCSc2ncccn2)cc1	none
O=S(=O)(c1ccc2c(c1)C(=NO)c1cc(S(=O)(=O)N3CCCCC3)ccc1-2)N1CCCCC1	Mdm2-MdmX inh 95, Beta apoptosis 106, 697 NFkB inh 104 | 697 NFkB conf inactive | Mdm2 MdmX conf 99 | Full FLuc ctr inactive
CNc1nc(N)c([N+](=O)[O-])c(NC2CCCCC2)n1	none
Cc1cnc(NC(=O)COc2cccc3c2OC(C)(C)C3)s1	Mdm2-MdmX inh 77 | 697 NFkB conf inactive | Mdm2 MdmX conf 68 | Full FLuc ctr 42

Compound activity deposited in PubChem by several laboratories.
